Assay results: PubChem BioAssay (NCI)
The panel holds about 79,000 compounds, 15% with a hit somewhere; the sample as a whole holds those more often. Unmarked numbers belong to inactive results. Calls of active or inactive are those of the source. Cut-off read from the data, not from the text of the source: active = growth inhibition above about 70%; inactive = the rest. *1 amine or outer side, *2 acyl side, *3 side chain or, on linkers, in order; H or OH if unused. Where a SMILES comes first, the peptide text is derived from it. Bridges are numbered along the chain shown (N, C = ends). Roman numbers before positions name the chains, in order. [ ]: non-standard residue; d: D form. Actinocin(9to1) = Cc1c2oc3c(C)ccc(C(=O)[*:1])c3nc-2c(C(=O)[*:2])c(N)c1=O; NMeV = CN[CH](C(=O)O)C(C)C; Pip = O=C(O)[CH]1CCCCN1; Sar = CNCC(=O)O

How the values were obtained:
[1] = NCI Yeast Anticancer Drug Screen. Data for the rad50 strain (AID 155);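 note: 0% = growth of vehicle-only cultures of the same strain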; conditions: S. cerevisiae rad50 strain growth inhibition, stronger effect = higher value
In short: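 Relative growth inhibition (compound vs vehicle) was measured in yeast with a defined repair-gene alteration.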

[2] = NCI Yeast Anticancer Drug Screen. Data for the mec2-1 strain (AID 157); conditions: S. cerevisiae mec2-1 strain, stronger effect = higher value
In short: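 Yeast mec2-1 mutant treated with compound. Readout: growth inhibition vs vehicle controls.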

[3] = NCI Yeast Anticancer Drug Screen. Data for the sgs1 mgt1 strain (AID 161);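 note: 0% = growth of cultures given vehicle only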; conditions: S. cerevisiae sgs1 mgt1 strain, stronger effect = higher value
In short: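 Inhibition of yeast growth, normalised to vehicle-treated controls, is reported for a strain bearing genetic alterations in DNA damage repair.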

[4] = NCI Yeast Anticancer Drug Screen. Data for the cln2 rad14 strain (AID 165);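 note: 0% = growth equal to vehicle treated cultures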; conditions: S. cerevisiae cln2 rad14 strain, stronger effect = higher value
In short: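 cln2 rad14 yeast strain; compound exposure; growth inhibition read vs vehicle controls.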

[5] = NCI Yeast Anticancer Drug Screen. Data for the bub3 strain (AID 167); conditions: S. cerevisiae bub3 mutant strain, stronger effect = higher value
In short: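 Screening used yeast with an engineered genetic alteration affecting cell cycle control. Compound-exposed cultures were compared with vehicle cultures, and reduced growth was taken as inhibition.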

[6] = NCI Yeast Anticancer Drug Screen. Data for the mlh1 rad18 strain (AID 175); conditions: S. cerevisiae mlh1 rad18 strain growth inhibition, stronger effect = higher value
In short: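 Yeast w/ defined DNA-repair lesions; compound exposure; growth vs vehicle controls → % inhibition.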

[7] = at 5.0 µM (retest, dose inferred, filed as 0.5)
[8] = at 50.0 µM (retest, dose inferred, filed as 5.0)

| SMILES | growth inhibition [1, 7] [%] | growth inhibition [1, 8] | growth inhibition ([1]; at 50.0 µM) | growth inhibition [2, 7] [%] | growth inhibition [2, 8] | growth inhibition ([2]; at 50.0 µM) | growth inhibition [3, 7] | growth inhibition [3, 8] | growth inhibition ([3]; at 50.0 µM) | growth inhibition [4, 7] [%] | growth inhibition [4, 8] | growth inhibition ([4]; at 50.0 µM) | growth inhibition [5, 7] | growth inhibition [5, 8] | growth inhibition ([5]; at 50.0 µM) | growth inhibition [6, 7] | growth inhibition [6, 8] | growth inhibition ([6]; at 50.0 µM) |
| --- | --- | --- | --- | --- | --- | --- | --- | --- | --- | --- | --- | --- | --- | --- | --- | --- | --- | --- |
| CC12CCC(O)CC1CCC1C2CCC2(C)C(NC(=O)N(CCCl)N=O)CCC12 (configuration not stated) | 6 | 74% (active) | 91.3% (active) | 2 | 78% (active) | 80.5% (active) | -205% | 84% (active) | 92.9% (active) | -1 | 35% | 65.8% | -7% | 63% | 56.8% | 46% | 94% (active) | 94.5% (active) |
| O=C1CCCCC1Sc1ccc(Cl)cc1 (configuration not stated) | 1 | 94% (active) | 91.2% (active) | 2 | 95% (active) | 91.1% (active) | 2% | 87% (active) | 96.3% (active) | -4 | 76% (active) | 76.1% (active) | 3% | 96% (active) | 85.2% (active) | 2% | 94% (active) | 87.5% (active) |
| Cc1cccc(C)c1NC(=O)CCc1nnc(N)n1N | 17 | 4% | -20.6% | -1 | -3% | 3.75% | 7% | -2% | 18.8% | -6 | 6% | -23.4% | -3% | -2% | 8.7% | -3% | -1% | 16.4% |
| CC(=O)OCC1OC(SSc2ccccc2)C(OC(C)=O)C(OC(C)=O)C1OC(C)=O (configuration not stated) | -2 | 13% | 59.4% | -30 | 69% | 44.6% | 10% | 7% | 58.1% | -13 | 5% | 45% | -12% | 8% | 8.5% | -17% | 73% (active) | 53.9% |
| CN(C)C(=S)/N=c1\ssc(=S)n1Cc1ccco1 | 22 | -7% | 1.55% | 0 | -8% | -3.4% | -15% | -9% | -15.8% | -7 | -11% | 0.45% | 2% | -5% | 47.3% | -2% | -9% | -4.25% |
| O=C(Oc1c(Cl)c(Cl)c(Cl)c(Cl)c1Cl)c1ccc(Cl)cc1 | 25 | 99% (active) | 99.6% (active) | 19 | 99% (active) | 99.7% (active) | 24% | 99% (active) | 99% (active) | 13 | 99% (active) | 99.7% (active) | 15% | 99% (active) | 99.7% (active) | 30% | 99% (active) | 99.2% (active) |
| Cc1c2oc3c(C)ccc(C(=O)NC4C(=O)NC(C(C)C)C(=O)N5CCCCC5C(=O)N(C)CC(=O)N(C)C(C(C)C)C(=O)OC4C)c3nc-2c(C(=O)NC2C(=O)NC(C(C)C)C(=O)N3CCCCC3C(=O)N(C)CC(=O)N(C)C(C(C)C)C(=O)OC2C)c(N)c1=O (configuration not stated) (I: TV[Pip][Sar][NMeV] / II: TV[Pip][Sar][NMeV]; ester I:1-I:C, II:1-II:C; linker I:N-II:N via Actinocin(9to1); configuration not given here) | -11 | 91% (active) | 69.4% | -22 | 43% | 48.3% | 7% | 28% | 59.4% | 6 | 64% | 29.3% | 0% | 80% (active) | 73.6% (active) | 10% | 79% (active) | 45.6% |
| O=C(CCN1CCOCC1)c1ccc(Oc2ccc(F)cc2)cc1 | 65 | 87% (active) | 67.2% | 64 | 95% (active) | 77% (active) | 80% (active) | 95% (active) | 85.2% (active) | 64 | 66% | 78.1% (active) | 88% (active) | 98% (active) | 85.4% (active) | 74% (active) | 90% (active) | 88% (active) |
| O=C1/C(=C/c2cccc(F)c2)CCCc2ccccc21 | 3 | 50% | 70% (active) | 4 | 36% | 37.2% | 13% | 67% | 82.5% (active) | -14 | 14% | 12.3% | 14% | 81% (active) | 75.5% (active) | 2% | 75% (active) | 72.7% (active) |
